Structures are written as SMILES. About 2,100 (3.2%) of roughly 65,000 compounds showed an effect of 50% or more. The median lay at about -52%. The full list was thinned out, with strong results kept by preference.

In this experiment the test system is Plasmodium falciparum. The experiment is described as follows: Screen against P. falciparum Asexual Blood Stage (ABS), at 5uM. Type of experiment: functional, Dd2. The following applies: tested at 5 uM.
For the compound `Fc1ccc(CN2CCCCC2Cn2cncn2)c2ncccc12` (stereo not drawn), the INHIBITION was 65.8%.

With `O=C(c1ccc(COc2ccc(Cl)cc2)o1)N1N=CCC1(O)C(F)(F)F` (stereo not drawn), the INHIBITION was -121%. With `CCC(NC(=O)c1ccco1)c1ccccc1OCC(=O)N1CCCC1` (stereo not drawn) the figure was -51.4%. To `CC(O)CN1CCc2[nH]nc(C(c3ccccc3)c3ccccc3)c2C1` (stereo not drawn) belongs 42.3%. With `Cc1ccc(S(=O)(=O)N2CCC(S(=O)(=O)c3nncn3C)CC2)cc1C` the figure was -31.9%; with `CC(C)c1nc(C2CCCN2CCS(=O)(=O)c2ccccc2)no1` (stereo not drawn), -158%.

As to `CC(C)[C@@H]1CN(CCOc2ccc(Cl)cc2)C[C@H]1NS(C)(=O)=O`, the INHIBITION is 45.9%. To `CCN(CC)c1ccc2ccc(C(=O)NC3CC3)cn12` belongs -34.9%. For `Cn1cc(CNCCOc2ccc(F)c(F)c2)c(-c2cccnc2)n1`, the INHIBITION is 54.4%.

Turning to `CC(c1cccs1)N(C)Cc1cnc(-c2ccccn2)nc1` (stereo not drawn), the INHIBITION is recorded as -132%. With `CC1CCCN(Cc2csc(-c3ncccn3)n2)CC1` (stereo not drawn) the figure was -29.2%. For `c1cc(-c2cnccn2)cc(-c2ccn(CCN3CCCCC3)n2)c1`, the INHIBITION is reported as 43.8%. With `Clc1cccc(CNc2cnn(CCN3CCCCC3)c2)c1` the figure was 53.3%; with `Cc1cc(Nc2ccc(F)cn2)cc(C2CCN(Cc3ncc[nH]3)C2)n1` (stereo not drawn), -49.2%. `COc1cccc(-c2ncc(CN3C[C@H]4CC[C@@H](C3)N(C)C4=O)s2)c1`: the INHIBITION is reported as -211%. With `Cc1ccc(C(=O)N2C[C@H]3CCC[C@@]3(COCC3CCOCC3)C2)o1` the figure was -35.2%; with `CNS(=O)(=O)c1cccc(C(C)NCc2ccc(C)o2)c1` (stereo not drawn), 23.3%; with `Cn1c2ccccc2c2ncn(CCN3CCOCC3)c(=O)c21`, -57.9%. Take `c1ccc(N2CCOC3(CCCN(c4ncccn4)C3)C2)nc1` (stereo not drawn): the INHIBITION is listed as -101%.

On to `CCNC(=O)[C@@H]1C[C@H](N)CN1Cc1ccc(Sc2ccc(C)cc2)o1`, for which the INHIBITION was found to be 64.6%. On to `CCc1c(C)sc2ncnc(N3CCN(C4CCOCC4)CC3)c12`, for which the INHIBITION is given as 33.7%.

`Cc1ccc2c(c1)CN(C(=O)c1ccccc1F)C(CN(C)C)CO2` (stereo not drawn): the INHIBITION came out at 50.4%. With `CCSc1cncc(NCc2ccc(N3CCNC(=O)C3)cc2)n1` the figure was 38.9%; with `Cc1n[nH]c(C2CN(C(=O)c3ccco3)CCO2)n1` (stereo not drawn), -132%; with `O=C(N[C@@H]1CNCCC[C@H]1O)c1ccc(OCc2ccccc2)cc1`, 63.2%. With `O=C(c1ccc[nH]1)N1C[C@@H]2CC[C@H]1CN(C1Cc3ccccc3C1)C2` the figure was -60.5%; with `CCC(CO)N(CC=C(C)C)Cc1ccsc1` (stereo not drawn), 23.4%; with `Cc1nnc(N2C[C@H]3OCC[C@H]3[C@H](C(=O)NCC3CC3)C2)s1`, 4.38%. To `CCN(CC)C(=O)C1CCCN1C(=O)c1cccc(-n2cnnn2)c1` (stereo not drawn) belongs -72.5%. For `O=C1CC(CNc2cncc(Br)c2)c2ccccc2N1` (stereo not drawn), the INHIBITION is 12.2%. Consider `O=C(C1CCOCC1)N1C[C@H]2CCC[C@@]2(COCc2ccccn2)C1`, for which the INHIBITION is on record as -15.1%.

For the compound `Cn1cc(CNCCNc2ncc(Cl)cc2Cl)cn1`, the INHIBITION is listed as 54%.

For `CC(C)n1cc(C(=O)N2CCN(c3cccc(C(F)(F)F)c3)CC2)cn1`, the INHIBITION is recorded as -46.5%. With `Cc1noc(C)c1CN1C[C@@H](N(C)Cc2ccco2)[C@H]2OCCC[C@H]21` the figure was 50.4%; with `COc1ccccc1N1CCC(CNS(=O)(=O)c2cccs2)C1` (stereo not drawn), 7.44%. With `Cc1n[nH]cc1CNCC1(c2cccc(F)c2)CCOCC1`, the INHIBITION is 26.9%. With `c1cnn(CCC2CCCCN2Cc2cnc(C3CCCCC3)nc2)c1` (stereo not drawn) the figure was -9.85%.

Regarding `CS(=O)(=O)NCC1CCCCN1Cc1ccccc1C#N` (stereo not drawn), the INHIBITION was -34.1%. To `CCc1cc(N2C[C@H](C3CC3)[C@@H](N)C2)nc(N2CCCC2)n1` belongs 69.6%. To `Cc1csc(C(=O)N2CC(S(=O)(=O)C3CCCCC3)C2)c1` belongs -52%.

On to `c1cnn(CCCO[C@@H]2CC[C@H]3[C@H]2OCCN3CC2CC2)c1`, for which the INHIBITION is -65.8%. To `Cc1nc(COC[C@H]2CCC[C@@]23CN(C(C)C)CCO3)cs1` belongs 51.9%; to `O=C1NCCN1C1CCN(Cc2coc(-c3ccc(F)cc3)n2)CC1`, -71.8%. To `CC1(C)CN=C(N2CCN(CCCN3CCOCC3)CC2)S1` belongs -67.2%. To `CNc1cccc(C2CCCN(Cc3ncc[nH]3)C2)n1` (stereo not drawn) belongs -20.8%. For the compound `CN(Cc1ccco1)[C@@H]1CN(CC2CCOCC2)[C@@H]2CCCO[C@H]12`, the INHIBITION is listed as -0.241%. With `COC[C@H]1CCCN1c1nccc(-c2cnn(-c3ccccc3C)c2)n1` the figure was -32.9%. To `COCCCN1CCN([C@@H]2c3ccccc3C3(CCNCC3)[C@H]2O)CC1` belongs -68.7%; to `CCCS(=O)(=O)N1CCC2(CC1)CN(C(=O)N(C)C)c1ccccc12`, -7.36%. With `CS(=O)(=O)NC[C@]12COC[C@H]1CN(CCc1ccccc1)C2` the figure was -29.9%; with `Fc1ccc(OCCNC2CCN(Cc3ccccn3)CC2)c(F)c1`, 69.8%; with `COCCN(CCOC)C(=O)c1cnn(C)c1C`, -57.9%.

Take `N#Cc1cccc(OCCN2CCCC2C(=O)N2CCSCC2)c1` (stereo not drawn): the INHIBITION is listed as 51.9%. With `FC(F)(F)CCc1ccnc(NC2CCC(n3cnnc3)CC2)n1` (stereo not drawn) the figure was -54.2%. To `CC(C)c1ccc(CNC(C)c2ccc(S(C)(=O)=O)cc2)cc1` (stereo not drawn) belongs 53.6%; to `CC(=O)N1CCc2nc(-c3ccc(F)cc3)nc(NC(C)C)c2CC1`, 6.79%; to `CCN(CC)Cc1ccc(C(=O)NC2CCc3cc(F)ccc32)o1` (stereo not drawn), 16.3%. To `COCCNC(=O)c1sccc1N(C)S(=O)(=O)c1ccc(Cl)cc1` belongs -88.8%.

The values are drawn from ChEMBL document CHEMBL4513216, “Probing the Open Global Health Chemical Diversity Library for Multistage-Active Starting Points for Next-Generation Antimalarials” (ACS Infect Dis, 2020).
